This is an account of results in PubChem BioAssay (NCI).

Some test systems named below: SR leukemia; RPMI-8226 leukemia; OVCAR-8 ovarian; OVCAR-5 ovarian; OVCAR-4 ovarian; SK-OV-3 ovarian; IGROV1 ovarian; OVCAR-3 ovarian; HS 578T breast; NCI/ADR-RES ovarian.
What all share (assay): NCI-60 one-dose screen, 48 h (100 = growth as untreated, 0 = no growth, -100 = all killed)
Holding throughout (conditions): 10 µM unless noted

SMILES strings stand for the structures. About 83,000 compounds went through this panel and 20% of them were active in at least one assay; those are over-represented in the sample as a whole.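 Treatment: one concentration, 48 hours, 96-well format. Scoring: percent growth, with anything below 10 considered active.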 A number with no mark means an inactive call. Active and inactive are the calls of the source.

For `CCSC(SCC)c1ccc(Cl)cc1`, the growth in the experiment on SR leukemia is 109%; with RPMI-8226 leukemia, 106%; with OVCAR-8 ovarian it was 107%; in the experiment with OVCAR-5 ovarian, 109%; with OVCAR-4 ovarian it was 108%; in the experiment on SK-OV-3 ovarian it was 101%. Besides, the growth in the experiment with IGROV1 ovarian is 117%; with OVCAR-3 ovarian, 113%; with HS 578T breast, 102%; with NCI/ADR-RES ovarian it was 97.1%.

For the compound `Clc1ccc2c(NC3CCC(N4CCOCC4)CC3)ccnc2c1` (stereo not given), the growth with SR leukemia was 55.2%; with RPMI-8226 leukemia it was 58.2%; with OVCAR-8 ovarian, 69.1%; in the experiment with OVCAR-5 ovarian it was 105%; with OVCAR-4 ovarian, 56.7%; with SK-OV-3 ovarian, 81.5%. For the same compound, the growth is 131% in the experiment on IGROV1 ovarian, 92.7% in the experiment with OVCAR-3 ovarian, 83.8% with HS 578T breast and 77.2% with NCI/ADR-RES ovarian.

With `Cc1ccc(-c2nc([P+](c3ccccc3)(c3ccccc3)c3ccccc3)c(S(=O)(=O)c3ccc(C)cc3)o2)cc1`, the growth with SR leukemia is -10.9% (active); with RPMI-8226 leukemia, -28.2% (active); with OVCAR-8 ovarian, 8.26% (active); in the experiment on OVCAR-5 ovarian, 25.1%; in the experiment on OVCAR-4 ovarian, 14.2%; in the experiment with SK-OV-3 ovarian it was 64.8%. Moreover, the growth in the experiment with IGROV1 ovarian is 26.4%; in the experiment on OVCAR-3 ovarian it was 0.238% (active); in the experiment on HS 578T breast it was -9.93% (active); in the experiment with NCI/ADR-RES ovarian, 59.5%.

As for `NC(=O)c1cc(I)ccc1NC(=O)/C=C/c1ccccc1`, the growth in the experiment with SR leukemia is 1.87% (active); in the experiment with RPMI-8226 leukemia, -5.89% (active); with OVCAR-8 ovarian, 31%; in the experiment on OVCAR-5 ovarian it was 42.4%; with OVCAR-4 ovarian, 44.6%; with SK-OV-3 ovarian it was 69.8%. The growth is -52.7% (active) with IGROV1 ovarian, -63.3% (active) in the experiment with OVCAR-3 ovarian, -12.8% (active) in the experiment with HS 578T breast and -37.1% (active) in the experiment on NCI/ADR-RES ovarian.

Turning to `O=C(CN1CCOCC1)Nc1nc(-c2cc3ccccc3oc2=O)cs1`, the growth is 102% in the experiment on SR leukemia; 104% in the experiment on RPMI-8226 leukemia; 99.4% with OVCAR-8 ovarian; 95.5% in the experiment on OVCAR-5 ovarian; 102% in the experiment on OVCAR-4 ovarian; 116% in the experiment with SK-OV-3 ovarian. In addition, the growth in the experiment with IGROV1 ovarian is 87.9%; in the experiment with OVCAR-3 ovarian, 105%; in the experiment with HS 578T breast, 92.8%; in the experiment on NCI/ADR-RES ovarian it was 103%.

For `CC1=C([Se]CC(OC(=O)CC[Se]c2ccccc2)C(=O)NC(C)(C)C)C(=O)c2ccccc2C1=O` (stereo not given), the growth in the experiment on SR leukemia is -27.7% (active); with RPMI-8226 leukemia it was 14.8%; in the experiment with OVCAR-8 ovarian, -82% (active); with OVCAR-5 ovarian, -63.1% (active); in the experiment with OVCAR-4 ovarian, -83.6% (active); in the experiment with SK-OV-3 ovarian, -98.3% (active). Moreover, the growth is -19.2% (active) in the experiment on IGROV1 ovarian, -95.9% (active) in the experiment with OVCAR-3 ovarian, -19.1% (active) in the experiment on HS 578T breast and -36.3% (active) in the experiment on NCI/ADR-RES ovarian.

Regarding `O=C(NNC(=O)c1ccc(NC(=O)c2ccccn2)cc1)Nc1ccc([N+](=O)[O-])cc1`, the growth in the experiment on SR leukemia is 109%; with RPMI-8226 leukemia it was 106%; in the experiment on OVCAR-8 ovarian, 104%; in the experiment with OVCAR-5 ovarian, 92.4%; in the experiment on OVCAR-4 ovarian it was 108%; in the experiment with SK-OV-3 ovarian, 106%. Also, the growth in the experiment on IGROV1 ovarian is 88.5%; in the experiment with OVCAR-3 ovarian, 109%; in the experiment with HS 578T breast, 75.6%; in the experiment on NCI/ADR-RES ovarian it was 106%.

Consider `O=C1Nc2ccccc2/C1=C/c1nc2ccccc2c(=O)[nH]1`, for which the growth in the experiment with SR leukemia is 31%; in the experiment on RPMI-8226 leukemia, 85.9%; in the experiment on OVCAR-8 ovarian it was 93.4%; with OVCAR-5 ovarian, 125%; in the experiment with OVCAR-4 ovarian, 94.5%; in the experiment on SK-OV-3 ovarian, 96%. In addition, the growth in the experiment with IGROV1 ovarian is 69.5%; with OVCAR-3 ovarian, 90.9%; in the experiment with HS 578T breast, 93.4%; in the experiment on NCI/ADR-RES ovarian it was 97%.

On to `COc1ccc2c(c1)CC[C@H](O)/C2=C/c1cc(OC)c(OC)c(OC)c1`, for which the growth was -5.45% (active) with SR leukemia; 34.3% in the experiment on RPMI-8226 leukemia; 16.1% in the experiment with OVCAR-8 ovarian; 61% with OVCAR-5 ovarian; 41.1% with OVCAR-4 ovarian; 13.9% in the experiment on SK-OV-3 ovarian. Besides, the growth is 27.8% with IGROV1 ovarian, -18.3% (active) in the experiment on OVCAR-3 ovarian, 33.3% in the experiment on HS 578T breast and 6.93% (active) in the experiment on NCI/ADR-RES ovarian.

For the compound `CCCOC(=O)Nc1nc2ccc(SCC(C)C)cc2s1`, the growth is 14.3% in the experiment on SR leukemia; 28.4% with RPMI-8226 leukemia; 60.5% in the experiment with OVCAR-8 ovarian; 60.1% in the experiment with OVCAR-5 ovarian; 61.2% in the experiment on OVCAR-4 ovarian; 48.5% in the experiment on SK-OV-3 ovarian. In addition, the growth in the experiment on IGROV1 ovarian was 55.4%; in the experiment on OVCAR-3 ovarian, 15.6%; in the experiment with HS 578T breast, 65.3%; in the experiment on NCI/ADR-RES ovarian it was 16.1%.

Turning to `c1ccc(Cn2cc3c(c2)-c2oncc2CC3)cc1`, the growth was 39.3% in the experiment on SR leukemia; 8.25% (active) with RPMI-8226 leukemia; 36.4% with OVCAR-8 ovarian; 25.1% with OVCAR-5 ovarian; 64.1% in the experiment with OVCAR-4 ovarian; 13.5% in the experiment with SK-OV-3 ovarian. Also, the growth with IGROV1 ovarian was 34.9%; in the experiment on OVCAR-3 ovarian, -23.8% (active); in the experiment with HS 578T breast, 1.9% (active); in the experiment on NCI/ADR-RES ovarian it was 0.523% (active).
